pAkt inh – blocks phosphorylation of Akt; actives 0.32% (n = 360,000); Neuro2A IGF-stimulated pAkt S473 HTRF, 20 min; hits give low values; activity change, % for hits at 50 µM; AID 651550; in the data active = activity change below about -80%; inconclusive = mostly about -51% to -80%
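Neuro2A cells in DMEM with 0.5% FBS, overnight at 37 deg C, given compound at single 50 µM final, then IGF (6 nM final) for 20 min at 37 deg C. Lysed; phospho-Akt Ser473 by HTRF after 24 h, 665/615 ratio.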
gsp antag – gsp mutant antagonism | gsp-mutant cells, cAMP HTRF, 30 min | Potency, µM (top dose mostly 76.9 µM), usual class: inhibitors | actives 0.4% (n = 340,000); calls by dose curve; cell line not stated here;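 note: intracellular cAMP measured with PDE inhibitor Ro 20-1724 present during compound exposure; nearly all actives have a fitted effect of over 65% in size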
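Measurement of cellular cAMP by homogeneous time-resolved fluorescence following a 30 min compound exposure at 37C. The PDE inhibitor […] was present throughout; the assay buffer was DPBS with 0.05% BSA and 0.005% Tween 20.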
RXFP1 ag – agonists of human relaxin receptor RXFP1; Q9HBX9; HEK293T-RXFP1 cAMP TR-FRET, 30 min; response scale: percent of porcine relaxin response, buffer zero; Potency, µM (series often up to 57.5 µM), hits mostly activators; actives 0.3% (n = 370,000); active = well fitted activation curve with a large enough effect; inconclusive = small, poorly fitted or top-dose-only effect; note: nearly all actives have a fitted effect of over 60% in size
Target sequence (Q9HBX9 whole entry, looked up): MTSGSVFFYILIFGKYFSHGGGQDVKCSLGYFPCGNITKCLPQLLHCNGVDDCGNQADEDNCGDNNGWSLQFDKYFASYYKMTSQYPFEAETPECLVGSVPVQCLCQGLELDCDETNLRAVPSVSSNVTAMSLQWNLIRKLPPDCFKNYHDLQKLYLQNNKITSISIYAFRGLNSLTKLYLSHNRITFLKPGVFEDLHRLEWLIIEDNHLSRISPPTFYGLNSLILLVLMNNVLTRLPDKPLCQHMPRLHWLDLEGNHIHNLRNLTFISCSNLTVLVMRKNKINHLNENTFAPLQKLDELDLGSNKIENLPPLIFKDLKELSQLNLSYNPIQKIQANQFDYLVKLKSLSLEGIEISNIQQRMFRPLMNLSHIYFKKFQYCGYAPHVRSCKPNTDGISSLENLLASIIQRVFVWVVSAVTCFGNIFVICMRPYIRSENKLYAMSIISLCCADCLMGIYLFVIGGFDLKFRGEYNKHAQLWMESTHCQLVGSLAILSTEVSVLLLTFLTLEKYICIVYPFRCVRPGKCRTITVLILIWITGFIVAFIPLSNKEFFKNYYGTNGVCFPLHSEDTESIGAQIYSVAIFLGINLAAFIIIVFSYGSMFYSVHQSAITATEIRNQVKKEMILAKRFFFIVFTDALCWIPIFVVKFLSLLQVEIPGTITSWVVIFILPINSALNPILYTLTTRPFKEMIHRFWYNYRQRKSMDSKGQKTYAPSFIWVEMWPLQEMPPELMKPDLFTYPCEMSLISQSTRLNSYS
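HEK293T cells stably expressing RXFP1 were pretreated with the PDE4 inhibitor Ro 20174, exposed to compounds for 30 min at 37C, lysed, and cAMP was read by TR-FRET. Data normalized to buffer (basal) and 29 nM porcine relaxin (100%).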
gsp ag – agonists of gsp mutant (McCune-Albright syndrome); gsp mutant cells, cAMP HTRF, 30 min; Potency, µM (doses to about 76.9 µM), most hits filed as activators; actives 0.13% (n = 340,000); AID 624287; active = well fitted activation curve with a large enough effect; inconclusive = small, poorly fitted or top-dose-only effect, or another doubt; inactive = no such curve, though single readings can be large or run the other way; cell line not stated here;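 note: phosphodiesterase inhibitor Ro 20-1724 added with compounds to block cAMP breakdown; nearly all actives have a fitted effect of over 60% in size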
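Cells in DMEM/10% FBS with G418 were pretreated with compounds in DMSO plus […] (300 uM stock) for 30 min at 37C. cAMP was measured by HTRF (cAMP-d2 plus anti-cAMP antibody-K) after 30 min at room temperature.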
RXFP1 antag – antagonists of human relaxin receptor RXFP1 | HEK293-RXFP1, relaxin-stimulated cAMP HTRF, 30 min; hits give low values | Q9HBX9 | activity change, negative = inhibition, % at 57.5 µM | actives 0.59% (n = 350,000);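 active = activity change of -60% or lower, but not beyond a set lower limit; inconclusive = change between -60% and -40%, or beyond the set limit; inactive = change above -40%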
Each line names hits and unclear results; the compound was inactive in the other large screens; ! = not confirmed by another sample. Rows were chosen to be rich in hits. Some 1.2% of all compounds tested hit in one or more screens of this group.

CCC1(C)Cc2c(sc3c2c2ncnn2c2nnc(SCC(=O)NCc4ccco4)n32)CO1 (configuration not stated)	RXFP1 ag inconclusive, gsp ag 2.8µM
COc1cc2c(cc1NC(=O)CSc1nccn1C)oc1ccccc12	gsp antag 28.2µM
Cc1cc(CNC(=O)C(C)n2cc([N+](=O)[O-])cn2)c2ccccc2n1 (configuration not stated)	RXFP1 ag inconclusive
CCc1ccc(NC(=O)Nc2ccc3c(c2)N(C)C(=O)CS3)cc1	gsp antag 35µM (no result: RXFP1 antag)
COc1ccc(NC(=O)CSc2nnc(Cc3cccs3)n2-c2ccc(C)cc2)cc1	gsp antag 32µM
Cc1cccc(OCCn2c(SCC(=O)O)nc3ccccc32)c1	none (no result: pAkt inh, gsp antag, gsp ag, RXFP1 antag)
CCn1c(=S)[nH]c2nc3c(cc2c1=O)CCCC3	pAkt inh inconclusive, RXFP1 ag inconclusive, gsp ag 8.9µM
O=C1C(SCCO)=C(SCCO)C(=O)c2ccccc21	gsp antag 35µM (no result: gsp ag, RXFP1 antag)
COc1ccccc1N1CCN(Cc2cc(Br)c(O)c3ncccc23)CC1	RXFP1 antag -92
N#Cc1nc(-c2cccc3ccccc23)oc1NCC#CCOC(=O)c1cccs1	none (no result: pAkt inh, gsp antag, gsp ag, RXFP1 antag)
CO[C@@]1(NC(=O)CSC[C@@H](N)C(=O)O)C(=O)N2C(C(=O)O)=C(CSc3nnnn3C)CS[C@@H]21	none (no result: pAkt inh, gsp antag, RXFP1 ag, gsp ag)
COc1cc2nc(Nc3ccc(C)c(C)c3)nc(N)c2cc1OC	RXFP1 antag -109.8!
COc1cc2ncc3c(-c4ccccc4)nn(CC(=O)NC4CCCCC4)c3c2cc1OC	none (no result: pAkt inh, gsp antag, gsp ag)
CCCOc1ccc(C(=O)Nc2cc3nn(-c4ccc(CC)cc4)nc3cc2C)cc1	none (no result: pAkt inh, gsp antag, gsp ag)
Cc1cccc(N2CCN(c3ncnc4c3nc3n4CCCCC3)CC2C)c1 (configuration not stated)	RXFP1 antag -70 (no result: pAkt inh, gsp antag, gsp ag)
N=c1oc2cc(O)ccc2cc1C(=O)Nc1ccc(Cl)cc1	gsp antag 40µM, gsp ag inconclusive
COc1cc(/C=N/NC(=O)c2nnn(-c3nonc3N)c2-c2cccs2)ccc1O	gsp antag 22µM
O=C(Nc1nnc(C2CC2)s1)C1COc2ccccc2O1 (configuration not stated)	none (no result: gsp antag)
O=C(c1ccco1)N(CCC(c1ccccc1)c1ccco1)Cc1ccc(F)cc1 (configuration not stated)	none
OC(CN1C2=NCCN2c2ccccc21)c1ccc2c(c1)OCO2 (configuration not stated)	pAkt inh -118.2%
COc1ccccc1CCNC(=O)C(C)Sc1nc(-c2ccccc2)cc(C(F)(F)F)n1 (configuration not stated)	none (no result: pAkt inh, gsp antag, gsp ag, RXFP1 antag)
Cc1cccc(N(C)C(=S)Oc2ccc3c(c2)CCC3)c1	RXFP1 antag -63 (no result: pAkt inh, gsp antag, RXFP1 ag, gsp ag)
Cc1ccc(NC(=O)Cn2c(=O)n(CC3CCCO3)c(=O)c3ccccc32)cc1 (configuration not stated)	none (no result: pAkt inh, gsp antag, gsp ag, RXFP1 antag)
O=C(CCCn1c(=S)[nH]c2cc3c(cc2c1=O)OCO3)NCCc1ccc(Cl)cc1	gsp ag inconclusive (no result: gsp antag, RXFP1 ag)
O=C(c1ccc(Br)s1)N1CCN(C/C=C/c2ccccc2)CC1	none
CCCCN1C(=O)C2C(c3ccc(OC)cc3O)NC(CC(C)C)(C(=O)O)C2C1=O (configuration not stated)	gsp antag 8.91µM (no result: RXFP1 antag)
Cc1noc(C)c1COc1ccccc1C(=O)N(C)Cc1ccc(C(C)(C)C)cc1	gsp antag 50.1µM
Cc1noc(NS(=O)(=O)c2ccc(N/C=C\C(=O)c3ccncc3)cc2)c1C	RXFP1 ag inconclusive, gsp ag 20µM
CCOc1ccc(C2c3c(oc4ccc(C)cc4c3=O)C(=O)N2c2nc(C)c(C)s2)cc1OC (configuration not stated)	none (no result: pAkt inh, gsp antag, gsp ag)
Cc1ccccc1CSCCNS(C)(=O)=O	none
CC(=O)N1CCc2c(sc3c2c(=O)n(CCc2ccccc2)c(=O)n3Cc2ccc(F)cc2)C1	none (no result: pAkt inh, gsp antag, gsp ag, RXFP1 antag)
CSc1ccc(CCNC(=O)CCCn2c(=O)c3cccn3c3ccccc32)cc1	RXFP1 antag -75 (no result: pAkt inh, gsp antag, gsp ag)
Oc1ccccc1N=Nc1ccccc1O	gsp antag 35µM
CC(C)C(C(=O)Nc1nccs1)c1ccc(Cl)cc1 (configuration not stated)	RXFP1 antag -83
Cn1c(=O)c2c(nc(N3CCCCC3)n2CCCNC2=NCCCC2)n(C)c1=O	gsp ag 13µM
COc1ccc(NC(=O)C2CCC(CNS(=O)(=O)c3ccc4c(c3)C(C)(C)C(=O)N4C)CC2)cc1 (configuration not stated)	none (no result: pAkt inh, gsp antag, gsp ag)
